RecA intein inh – Mtb RecA intein splicing inhibition; P9WHJ3; cell-free RecA intein splicing, fluorescence; inhibition, % (concentration not given with the values); 290,000 tested, 0.75% active; AID 2221; in the data active means inhibition above about 30%
Mtb hypoxia inh – reduces hypoxia-regulated biosensor signal in M. tuberculosis; 300,000 tested, 0.1% active; AID 1159583; M. tuberculosis hypoxia-regulated fluorescent reporter, fluorescence; fluorescence inhibition, % (no concentration beside the values); in the data active means fluorescence inhibition mostly above about 23%, no sharp cut-off; inactive means mostly below about 17%
UGM FP inh – Mtb UDP-galactopyranose mutase inhibition | P9WIQ1 | purified UGM, fluorescence polarization probe displacement | inhibition, % at 10 µM | 320,000 tested, 0.06% active | AID 504406; in the data active means inhibition above about 10%, passing the limit was not always enough
FadD28 FP inh – inhibitors of Mycobacterium tuberculosis FadD28 bisubstrate binding | FadD28 bisubstrate probe binding, fluorescence polarization | inhibition, % at 12.5 µM | 360,000 tested, 0.22% active | AID 588549; in the data active means inhibition above about 8.5%, passing the limit was not always enough
Rv3671c inh – inhibitors of M. tuberculosis serine protease Rv3671c; P9WHR9; inhibition, % at 5.96 µM; 320,000 tested, 0.048% active; AID 2606; in the data active means inhibition above about 38%;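 further: extracellular domain of Rv3671c used as enzyme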
Target sequence (P9WHR9 whole entry, looked up, the tested form may be a part): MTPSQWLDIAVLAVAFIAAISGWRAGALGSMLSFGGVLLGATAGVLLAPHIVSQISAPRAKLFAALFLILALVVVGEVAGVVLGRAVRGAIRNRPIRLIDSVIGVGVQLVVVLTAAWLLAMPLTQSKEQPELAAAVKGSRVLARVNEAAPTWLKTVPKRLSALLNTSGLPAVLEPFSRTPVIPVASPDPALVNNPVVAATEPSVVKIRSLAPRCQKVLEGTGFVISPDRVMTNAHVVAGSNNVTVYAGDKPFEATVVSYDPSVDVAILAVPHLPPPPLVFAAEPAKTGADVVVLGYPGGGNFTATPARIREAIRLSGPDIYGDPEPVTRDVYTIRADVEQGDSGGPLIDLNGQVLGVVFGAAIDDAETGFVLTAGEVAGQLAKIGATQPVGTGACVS
A number is an active result; - = inactive; . = no result shown. The list is not random: actives were taken first. Their share in the collection is about 0.92%.

SMILES	RecA intein inh	Mtb hypoxia inh	UGM FP inh	FadD28 FP inh	Rv3671c inh
O=C(CN1C(=O)C(=Cc2cccc(Br)c2)SC1=S)Nc1cccnc1	.	-	.	.	.
COc1ccc(CN2C(CC(C)=O)c3cc(C(F)(F)F)ccc3S2(=O)=O)cc1 (stereo not given)	.	-	.	.	.
CC1=NNC(=O)C1C(c1cccc(O)c1)C(C#N)C#N (stereo not given)	59.6	-	-	-	-
COCCNCC(=O)Nc1ccc(C)c(S(=O)(=O)N2CCCCC2)c1	-	-	-	-	-
CCOC(=O)Cn1cc(C(=O)c2ccco2)c2ccccc21	-	-	-	15.0	-
COC1(OC)N=C(N)C2(C#N)C(c3ccccc3)NC(C)=CC12C#N (stereo not given)	-	.	-	-	-
COc1ccccc1N1CCN(C2CCCN(C(=O)CCC(=O)N(C)C)C2)CC1 (stereo not given)	-	-	10.3	-	-
CC(C)(C)c1[nH]nc2c1C(c1ccoc1)C(C#N)=C(N)O2 (stereo not given)	56.4	.	-	-	-
O=C1NC(=O)/C(=C/c2cc3c(cc2Br)OCO3)S1	-	-	-	-	-
O=C(Nc1cc(Cl)ccc1Cl)c1ccco1	-	-	-	-	-
Cc1ccc(/C=C/C(=O)N2CCN(Cc3ccccc3)CC2)o1	-	58.9	-	-	-
Cc1ccc(-c2[nH]nc3c2C(c2ccoc2)C(C#N)=C(N)O3)cc1C (stereo not given)	92.3	-	-	-	-
Cc1cccc(CN2CCN(C(=O)CCl)CC2)c1	33.1	-	-	-	-
Cc1ccc(N2C(=O)C(=Cc3ccco3)SC2=S)cc1	.	-	.	.	.
C=CCN1C(=O)NC(c2ccccc2)(C(F)(F)F)SC1=C(C#N)c1nnc(N2CCOCC2)n1-c1ccccc1 (stereo not given)	.	-	.	.	.
CSCCNCc1c(C(=O)N2CCOCC2)nc2c(C)cccn12	-	-	-	-	-
O=C(Nc1ccccc1F)C(=Cc1sc(N2CCOCC2)nc1-c1ccccc1)C(=O)Nc1ccccc1F	-	-	11.6	-	-
CC1=NN(c2ccccc2)C(=O)/C1=C/C=C/C=C/N(C)C	.	63.1	-	-	-
C=CCN1C(=O)NC(c2ccc(OC)cc2)(C(F)(F)F)S/C1=C(\C#N)c1nnc(N2CCOCC2)n1-c1ccccc1 (stereo not given)	43.4	-	-	-	-
S=C(NN=Cc1ccc(Cl)c(Cl)c1)Nc1ccccc1Cl	.	-	.	.	.
COCc1nnc(NS(=O)(=O)c2ccc([N+](=O)[O-])cc2)s1	-	64.8	-	-	-
O=C(OCC(=O)C12CC3CC(CC(C3)C1)C2)c1ccc(CO)cc1	.	24.6	-	-	-
O=c1[nH]c(/C=C\c2cccnc2)c([N+](=O)[O-])c(=O)[nH]1	-	-	-	-	-
CN1CCc2nc(SCC(=O)Nc3ccc(F)cc3)c(C#N)cc2C1	32.8	.	-	.	-
CCN1/C(=C/c2ccc3cc(C)ccc3[n+]2CC)Sc2cc(C)c(C)cc21	.	39.9	.	-	.
SMILES	RecA intein inh	Mtb hypoxia inh	UGM FP inh	FadD28 FP inh	Rv3671c inh
CCOC(=S)SCC(=O)Nc1nc(-c2ccccc2)cs1	43.0	-	-	-	-
CC(C)(C)c1ccc(/C=C2\SC(=O)N(CCNC(=O)c3cccc(S(=O)(=O)N4CCOCC4)c3)C2=O)cc1	30.9	-	-	-	-
Nc1c(C(=O)NCC2CCCO2)sc2nc3c(c(-c4ccco4)c12)CC/C3=C\c1ccco1 (stereo not given)	.	-	.	13.8	.
O=C(COC(=O)c1ccccc1Br)NCC1CCCCC1	.	-	-	-	-
O=C(OCC(=O)C12CC3CC(CC(C3)C1)C2)c1ccc(O)cc1	.	-	-	-	-
COC(=O)C1=C(c2ccc(F)cc2OCc2ccccc2)CC2CCC1N2C(=O)NCc1ccc(C(C)(C)C)cc1 (stereo not given)	.	-	.	.	.
O=C(COC(=O)c1ccccc1NCCO)NCC1CCCCC1	.	31.0	-	-	-
Cc1ccc(-c2csc(NC(=O)CSC3=NCCS3)n2)cc1	58.5	-	-	-	-
CN1CCN(c2nc(-c3ccco3)cc(C(F)(F)F)n2)CC1	-	-	-	-	-
Cc1ccc(-n2nc(C)c3c2OC(N)=C(C#N)C3c2ccoc2)cc1 (stereo not given)	71.1	-	-	-	-
CC(=O)OC[C@]1(OC(C)=O)C[C@@]23CCC4[C@@](C)(CCC[C@@]4(C)C(=O)O)C2CCC1C3 (stereo not given in full)	.	-	.	.	.
CC(C)c1ccc(OCc2cccc(C(=O)NN=Cc3cccnc3)c2)cc1	.	-	.	.	.
O=c1cc(C2CCCCC2)[nH]c(=O)[nH]1	.	.	.	-	.
O=C(CCl)Nc1c2c(nn1-c1ccccc1)CSC2	34.9	.	-	-	-
O=C(CSC1=NCCS1)Nc1nc2ccccc2s1	-	-	-	-	-
COc1ccc(N2C(=O)c3ccccc3C2=O)cc1	-	-	-	-	-
O=c1c(C(c2ccccc2)c2c(O)sc3ccccc3c2=O)c(O)sc2ccccc12	28.7	-	-	-	-
O=S(=O)(Nc1ccc(-n2cnnn2)cc1)c1ccccc1F	.	-	-	-	-
CCCCNC(=O)Cn1nc(Cc2ccncc2)c2ccccc2c1=O	-	-	-	-	-
CC=C(C)C(=O)OC(C(O)c1cc2ccc(=O)oc2cc1OC)C(C)(C)OC1OC(CO)C(O)C(O)C1O (stereo not given)	.	-	.	.	.
Cn1c(/C=N/Nc2nc3ccccc3[nH]2)nc2ccccc21	-	.	-	-	-
CS(=O)(=O)c1ccc(Sc2nc3ccccc3s2)c([N+](=O)[O-])c1	-	-	-	-	-
COC(=O)C1=C(c2ccc(S(C)(=O)=O)cc2)CC2CCC1N2C(=O)NCCCOC(C)C (stereo not given)	.	-	.	.	.
CC1=CC(C#N)(C#N)C(C#N)(C#N)C(c2ccccc2)N1 (stereo not given)	-	.	-	.	42.9
Cc1ccc(NC(=O)CCl)cc1S(=O)(=O)N1CCCCCC1	52.4	-	-	-	-
SMILES	RecA intein inh	Mtb hypoxia inh	UGM FP inh	FadD28 FP inh	Rv3671c inh
COC(=O)c1ccc(CON=C2CCCc3nonc32)cc1	.	-	.	.	.
CCN(CC)S(=O)(=O)c1cc(NC(=O)Cn2ncc(Cl)c(Cl)c2=O)ccc1C	51.5	-	-	-	-
Cc1ccc(NC(=O)CNc2ccccc2N2CCCC2=O)cc1S(=O)(=O)N1CCCCC1	.	-	-	41.6	-
COC(=O)C1=C(c2ccc(OC(F)(F)F)cc2)CC2CCC1N2C(=O)NCc1cccc2ccccc12 (stereo not given)	.	-	.	.	.
COc1ccc(CC(=O)NN=C/C=C/c2cccc([N+](=O)[O-])c2)cc1OC	.	-	.	.	.
COC(=O)c1sc(NC(=S)NNC(=O)c2c(Br)c(C)nn2C)c(C(=O)OC)c1C	-	-	-	19.8	-
COc1ccc(C2C(C#N)=C(N)Oc3c2c(-c2ccccc2)nn3-c2ccccc2)c(OC)c1OC (stereo not given)	-	-	.	-	-
CCOC(=O)c1sc2ncn(N=CN(C)C)c(=O)c2c1C	.	-	.	.	.
Cc1ccc(NC(=O)Nc2sc(=S)n(C)c2C)cc1	.	-	-	11.1	-
Cc1ccnc2nc(C(=O)Nc3nc4ccccc4s3)nn12	-	53.0	-	-	-
O=C(NN=Cc1cccc(Cl)c1)c1c(O)c2c([nH]c1=O)CCCC2	.	-	.	.	.

From PubChem
